Rab9 prom act – activates the Rab9 promoter; Huh7 Rab9 promoter-luciferase reporter, luminescence, 24 h; Potency, µM (doses to about 9.22 µM), usual class: activators; hit rate 2.8% among 320,000; further: nearly all actives have a fitted effect of over 60% in size
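Huh7 reporter line, Rab9 promoter upstream of luciferase. Compound exposure 24 h at 37 °C in reduced-serum medium with 10% FBS. Read-out: luminescence.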
SMN2 splice enh – SMN2 splice variant enhancement; HEK293 SMN2-luciferase splicing reporter, luminescence, 30-36 h; Potency, µM (titrated, usually from 46.1 µM), hits mostly activators; hit rate 2.8% among 210,000; AID 1458; further: nearly all actives have a fitted effect of over 55% in size
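qHTS luciferase splicing reporter: luminescence rises when SMN2 exon 7 is included in transfected HEK293 cells. Compound exposure lasted 30-36 h at 37C, with 4.5 mM final sodium butyrate as control, followed by a ONE-Glo read.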
FLuc modulator – inhibits or activates purified firefly luciferase, miR-21 counter-screen. P08659. purified FLuc, Km substrates, luminescence inhibition. Potency, µM (top dose mostly 57.5 µM), actives largely listed as inhibitors. hit rate 6.9% among 360,000; further: nearly all actives have a fitted effect of over 55% in size
Target sequence (P08659 whole entry, looked up): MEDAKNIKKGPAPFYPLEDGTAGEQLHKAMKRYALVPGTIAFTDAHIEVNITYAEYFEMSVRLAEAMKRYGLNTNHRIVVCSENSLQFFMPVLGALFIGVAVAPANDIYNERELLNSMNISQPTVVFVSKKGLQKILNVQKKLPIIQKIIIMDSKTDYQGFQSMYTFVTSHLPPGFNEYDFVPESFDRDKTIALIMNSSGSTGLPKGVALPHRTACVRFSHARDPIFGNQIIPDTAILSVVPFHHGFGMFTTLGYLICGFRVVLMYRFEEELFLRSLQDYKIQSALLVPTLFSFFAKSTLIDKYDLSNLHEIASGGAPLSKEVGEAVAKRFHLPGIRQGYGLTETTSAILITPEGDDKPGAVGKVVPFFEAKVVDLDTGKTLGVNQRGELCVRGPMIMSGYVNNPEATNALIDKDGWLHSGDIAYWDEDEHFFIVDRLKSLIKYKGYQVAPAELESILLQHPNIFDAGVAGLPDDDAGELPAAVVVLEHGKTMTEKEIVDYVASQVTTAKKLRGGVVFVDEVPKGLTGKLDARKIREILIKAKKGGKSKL
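Biochemical qHTS of compounds, final roughly 60 µM downward over six points, against 10 nM purified firefly luciferase using Km concentrations of substrates (10 uM D-luciferin, 10 uM ATP) in Tris acetate pH 7.5 buffer; luminescence output.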
NPC1 promoter act – activates the NPC1 promoter; Huh7 NPC1 promoter luciferase reporter, 24 h; hit rate 2.4% among 320,000; Potency, µM (series often up to 9.22 µM), actives largely listed as activators; further: nearly all actives have a fitted effect of over 60% in size
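Quantitative HTS used a cell-based reporter: Huh7 cells stably bearing the NPC1 promoter upstream of luciferase were treated with compounds for 24 h, and promoter activation was read as luminescence.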
ELG1 DNA repair – inhibitors of ELG1-dependent DNA repair in HEK293T cells; HEK293T ELG1-luciferase reporter, luminescence, 16 h; DNA damage induced by 5-fluorouridine; Potency, µM (highest dose often 46.1 µM), most hits filed as inhibitors; hit rate 2.3% among 330,000; AID 504467; further: nearly all actives have a fitted effect of over 55% in size
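HEK293T cells expressing luciferase-tagged ELG1 (2,000/well) received 5-Fluorouridine plus compound or DMSO for 16 hr at 37 °C. Luciferase was read by ONE-Glo luminescence after 30 min at room temperature.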
ELG1 genotox – genotoxicity induction in ELG1-luciferase HEK293T cells. HEK293T ELG1-luciferase reporter, luminescence, 16 h. Potency, µM (highest dose often 46 µM), actives largely listed as activators. hit rate 1.3% among 330,000. AID 504466; further: nearly all actives have a fitted effect of over 60% in size
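Reporter readout depends on ELG1 protein level, which increases with genetic stress. After 16 hr compound exposure at 37 °C, luciferase activity was quantified using ONE-Glo.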
Of the large screens only hits and unclear results are named; the others gave an inactive call. The list is not random: actives were taken first. Their share in the collection is about 9.2%. The call rests on the fitted dose curve; in most records, active means well fitted curve in the direction sought with a large enough effect; inconclusive means small, poorly fitted or top-dose-only effect, or another doubt; inactive means no such curve, though single readings can be large; an effect the other way counts as inactive or inconclusive.

O=C(Nc1ccc(OC(F)(F)F)cc1)N1CCN(c2ccnc3cc(Cl)ccc23)CC1	ELG1 DNA repair 18µM (no result: SMN2 splice enh)
Cc1ccc(S(=O)(=O)N2CCN(C(=O)CC(C)C)CC2)cc1	Rab9 prom act 1.1µM, FLuc modulator 15µM, NPC1 promoter act 4µM, ELG1 DNA repair inconclusive, ELG1 genotox inconclusive (no result: SMN2 splice enh)
Cn1c(N)c(N2CCN(c3ccccc3)CC2)c(=O)[nH]c1=O	none
CN(CC(=O)Nc1ccccc1C(F)(F)F)C(=O)C1CC1	none (no result: SMN2 splice enh)
Cc1c(Cl)cccc1NC(=O)CSc1nnc(C)n1-c1ccccc1	ELG1 DNA repair inconclusive
COc1ccccc1CCC(=O)Nc1ccc2c(c1)CN(Cc1ccc(C)o1)CC2	none (no result: SMN2 splice enh)
CN1C(C(=O)Nc2ccc(OC(F)(F)F)cc2)=CC(c2ccc3c(c2)OCO3)=NS1(=O)=O	FLuc modulator inconclusive (no result: SMN2 splice enh)
Cc1nn(C)c(C)c1NC(=O)c1ccccc1NC(=O)Nc1ccccc1	FLuc modulator 17µM (no result: SMN2 splice enh)
COc1ccc(-n2cc(CNCCc3ncc(C)[nH]3)c(-c3ccccc3Cl)n2)cc1	ELG1 DNA repair inconclusive (no result: SMN2 splice enh)
O=C(Nc1ccccc1C(F)(F)F)c1cc2ccccc2o1	Rab9 prom act 2.2µM, FLuc modulator 3.4µM, NPC1 promoter act 2.5µM, ELG1 DNA repair inconclusive, ELG1 genotox 10µM (no result: SMN2 splice enh)
COc1ccc(C)cc1S(=O)(=O)Nc1cccnc1	none
CCOc1ccc(C(=O)Nc2cc(-c3nc4ccccc4o3)ccc2C)cc1Cl	none (no result: Rab9 prom act, NPC1 promoter act, ELG1 DNA repair, ELG1 genotox)
CC(C)N(C(=O)[C@H]1CC(CC(=O)NC(C)(C)C)C(=O)N2CCc3c([nH]c4ccccc34)[C@]12C)C(C)C (some centres not stated)	none (no result: Rab9 prom act, SMN2 splice enh, FLuc modulator, NPC1 promoter act)
Cn1cnnc1SCC(=O)Nc1ccc(N2CCCCC2)cc1	FLuc modulator 13.5µM, ELG1 DNA repair inconclusive (no result: SMN2 splice enh)
O=S(=O)(c1ccccc1OC(F)(F)F)N1CCN(c2ccnc3cc(Cl)ccc23)CC1	ELG1 DNA repair 21µM (no result: SMN2 splice enh)
O=C1Nc2ccccc2Oc2cc([N+](=O)[O-])ccc21	ELG1 DNA repair inconclusive
COc1ccc(OCC(=O)Nc2cccc(S(=O)(=O)N(C)c3ccccc3)c2)c([N+](=O)[O-])c1	ELG1 DNA repair inconclusive (no result: SMN2 splice enh)
CC(C)NC(=S)NC(c1ccccc1)(c1ccccc1)c1ccccc1	ELG1 DNA repair inconclusive (no result: SMN2 splice enh)
O=C(Nc1ccccc1C(=O)NC(Cc1ccccc1)C(=O)O)c1ccco1 (configuration not stated)	none (no result: SMN2 splice enh)
Cc1ccc2oc(C(=O)N(C)Cc3ccc(C)o3)c(C)c2c1	FLuc modulator 27µM, ELG1 DNA repair inconclusive (no result: SMN2 splice enh)
COc1cc(/C=C/c2ccc3cccc(O)c3n2)cc(Cl)c1OC	Rab9 prom act 0.708µM, FLuc modulator 2.69µM, NPC1 promoter act 0.631µM, ELG1 DNA repair inconclusive, ELG1 genotox 20.6µM (no result: SMN2 splice enh)
COc1cc(C2C(=O)c3ccccc3C2=O)ccc1O	FLuc modulator 24µM, ELG1 DNA repair inconclusive (no result: SMN2 splice enh)
O=C(OCC(=O)N1CCOCC1)c1ccc(F)cc1Cl	ELG1 DNA repair inconclusive (no result: SMN2 splice enh)
Cc1c(C(=O)Nc2nc3ccccc3[nH]2)oc2ccccc12	Rab9 prom act 4µM, SMN2 splice enh 10µM, FLuc modulator 3µM, NPC1 promoter act inconclusive, ELG1 DNA repair inconclusive, ELG1 genotox inconclusive
COc1cc(OC)c(OC)cc1/C=N/NC(=O)c1cc(-c2cccn2C)n[nH]1	none
CCc1noc(C)c1C(=O)NCCc1ccccc1	Rab9 prom act inconclusive, FLuc modulator inconclusive, NPC1 promoter act inconclusive, ELG1 DNA repair inconclusive, ELG1 genotox 16µM (no result: SMN2 splice enh)
O=C1C(Cl)=C(N2CCCCCC2)C(=O)N1c1ccc(Cl)cc1	FLuc modulator inconclusive (no result: SMN2 splice enh)
Cc1ccc(NCCC(=O)c2cccc([N+](=O)[O-])c2)c(C)c1	FLuc modulator 23.9µM, ELG1 DNA repair inconclusive
Cc1ccc(-c2cc3ccccc3nc2N)cc1	Rab9 prom act inconclusive, FLuc modulator 3µM, NPC1 promoter act 5µM, ELG1 DNA repair inconclusive, ELG1 genotox inconclusive (no result: SMN2 splice enh)
Cc1ccc2oc(C(=O)N(C)Cc3ccon3)c(C)c2c1	Rab9 prom act 3.5µM, FLuc modulator 11µM, NPC1 promoter act 3.2µM, ELG1 DNA repair inconclusive, ELG1 genotox 9.2µM (no result: SMN2 splice enh)
CC1(C)C(=O)Nc2ccccc2N1C(=O)COC(=O)/C=C/c1ccc(OC(F)F)cc1	none (no result: SMN2 splice enh)
CC[C@H]1c2[nH]c3ccccc3c2C[C@H]2C(=O)N(c3ccc(F)cc3)C(=O)N21	ELG1 DNA repair 7.3µM (no result: SMN2 splice enh)
O=C(N/N=C/c1cc([N+](=O)[O-])ccc1O)c1cccc2cc[nH]c12	ELG1 DNA repair 4.6µM (no result: SMN2 splice enh)

Compound activity: PubChem, National Center for Advancing Translational Sciences (NCATS)
